Assay [1] can be described thus: NCI Yeast Anticancer Drug Screen. Data for the rad50 strain (AID 155).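 Also: 0% = growth of vehicle-only cultures of the same strain.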 Particulars: S. cerevisiae rad50 strain growth inhibition, hits give high values. In a few lines: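 A DNA repair-deficient yeast mutant serves as the test organism; compound-induced growth inhibition is calculated against vehicle-treated cells.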
Assay [2] is described as follows: NCI Yeast Anticancer Drug Screen. Data for the mec2-1 strain (AID 157). Particulars: S. cerevisiae mec2-1 strain, hits give high values. In a few lines: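 Compounds were applied to mec2-1 yeast cells. Their growth was then compared with that of vehicle-treated cultures to give growth inhibition.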
A short description of assay [3]: NCI Yeast Anticancer Drug Screen. Data for the sgs1 mgt1 strain (AID 161).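 Also: 0% = growth of cultures given vehicle only.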 Particulars: S. cerevisiae sgs1 mgt1 strain, hits give high values. In short, it runs like this: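 Compounds are added to genetically altered yeast, and growth is compared with cultures given vehicle alone to give percent inhibition.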
Assay [4] can be described thus: NCI Yeast Anticancer Drug Screen. Data for the cln2 rad14 strain (AID 165).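 Also: 0% = growth equal to vehicle treated cultures.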 Particulars: S. cerevisiae cln2 rad14 strain, hits give high values. In a few lines:
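Strain: cln2 rad14 yeast, altered in cell cycle control and DNA damage repair. Read-out: growth inhibition vs vehicle.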

A short description of assay [5]: NCI Yeast Anticancer Drug Screen. Data for the bub3 strain (AID 167). Particulars: S. cerevisiae bub3 mutant strain, hits give high values. In short, it runs like this:
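Inhibition values come from growth of compound-treated mutant yeast normalised to vehicle-treated controls.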

The nature of assay [6]: NCI Yeast Anticancer Drug Screen. Data for the mlh1 rad18 strain (AID 175). Conditions: S. cerevisiae mlh1 rad18 strain growth inhibition, hits give high values. In a few lines: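 A repair-deficient yeast strain is exposed to test compound, and growth is scored relative to vehicle-treated controls.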
Setting [7] is: at 5.0 µM (retest, dose inferred, filed as 0.5).
Where [8] appears, read: at 50.0 µM (retest, dose inferred, filed as 5.0).

Compounds without any hit were thinned out: in the full panel of roughly 79,000, 15% have a hit. Unmarked numbers belong to inactive results. The source made the active and inactive calls. Rule as the data show it: active = growth inhibition above about 70%; inactive = the rest.

In the case of `Cc1ccc2c(ccc3c[n+]4c5ccccc5ccc4n32)c1`, the growth inhibition in assay [1] (setting [7]) was 96% (active); in assay [1] (setting [8]) it was 99% (active); in assay [1] (at 50.0 µM), 99.4% (active); in assay [2] (setting [7]) it was 92% (active); in assay [2] (setting [8]), 99% (active); in assay [2] (at 50.0 µM), 99.5% (active). The growth inhibition was 95% (active) in assay [3] (setting [7]); 100% (active) in assay [3] (setting [8]); 98.7% (active) in assay [3] (at 50.0 µM); 94% (active) in assay [4] (setting [7]); 99% (active) in assay [4] (setting [8]); 97.3% (active) in assay [4] (at 50.0 µM). Also, the growth inhibition in assay [5] (setting [7]) was 93% (active); in assay [5] (setting [8]), 99% (active); in assay [5] (at 50.0 µM), 99.3% (active); in assay [6] (setting [7]), 95% (active); in assay [6] (setting [8]), 99% (active); in assay [6] (at 50.0 µM), 99.2% (active).

For the compound `CCC(=O)c1ccc2ccc3ccccc3c2c1`, the growth inhibition in assay [1] (setting [7]) is 6%; in assay [1] (setting [8]), 60%; in assay [1] (at 50.0 µM), 62.5%; in assay [2] (setting [7]), 8%; in assay [2] (setting [8]) it was 34%; in assay [2] (at 50.0 µM), 26.4%. Also, the growth inhibition in assay [3] (setting [7]) is 4%; in assay [3] (setting [8]), 72% (active); in assay [3] (at 50.0 µM) it was 65.2%; in assay [4] (setting [7]), 4%; in assay [4] (setting [8]), 45%; in assay [4] (at 50.0 µM), -7.25%. Also, the growth inhibition in assay [5] (setting [7]) is 12%; in assay [5] (setting [8]), 87% (active); in assay [5] (at 50.0 µM), 68.8%; in assay [6] (setting [7]), 5%; in assay [6] (setting [8]), 64%; in assay [6] (at 50.0 µM), 50.9%.

Regarding `O=C(O)C(CS)Nc1c2ccccc2nc2ccccc12` (stereo not given), the growth inhibition in assay [1] (setting [7]) was 17%; in assay [1] (setting [8]), 88% (active); in assay [1] (at 50.0 µM) it was 88.6% (active); in assay [2] (setting [7]) it was 10%; in assay [2] (setting [8]), 64%; in assay [2] (at 50.0 µM) it was 39.5%. Also, the growth inhibition in assay [3] (setting [7]) was 11%; in assay [3] (setting [8]), 76% (active); in assay [3] (at 50.0 µM), 65%; in assay [4] (setting [7]), 17%; in assay [4] (setting [8]), 47%; in assay [4] (at 50.0 µM) it was 68.5%. Further, the growth inhibition in assay [5] (setting [7]) is -5%; in assay [5] (setting [8]), 71% (active); in assay [5] (at 50.0 µM) it was 37.5%; in assay [6] (setting [7]), 16%; in assay [6] (setting [8]), 81% (active); in assay [6] (at 50.0 µM), 91.2% (active).

Turning to `C=C(C)C(=O)OC1CC2=CC(CC3(C)OC3C3OC(=O)C(=C)C13)OC2=O` (stereo not given), the growth inhibition was 1% in assay [1] (setting [7]); 19% in assay [1] (setting [8]); 88.8% (active) in assay [1] (at 50.0 µM); 3% in assay [2] (setting [7]); 37% in assay [2] (setting [8]); 87% (active) in assay [2] (at 50.0 µM). For the same compound, the growth inhibition in assay [3] (setting [7]) is 4%; in assay [3] (setting [8]), 35%; in assay [3] (at 50.0 µM) it was 57.6%; in assay [4] (setting [7]) it was 8%; in assay [4] (setting [8]), 15%; in assay [4] (at 50.0 µM), 30.5%. The growth inhibition in assay [5] (setting [7]) was 1%; in assay [5] (setting [8]) it was 43%; in assay [5] (at 50.0 µM), 78.8% (active); in assay [6] (setting [7]) it was 4%; in assay [6] (setting [8]), 51%; in assay [6] (at 50.0 µM), 50.5%.

For the compound `Cc1cc2c(cc1Cl)Sc1nnc(C)n1S2(=O)=O`, the growth inhibition in assay [1] (setting [7]) is 18%; in assay [1] (setting [8]) it was 81% (active); in assay [1] (at 50.0 µM), 74.8% (active); in assay [2] (setting [7]) it was 14%; in assay [2] (setting [8]), 59%; in assay [2] (at 50.0 µM), 71% (active). Besides, the growth inhibition in assay [3] (setting [7]) is 3%; in assay [3] (setting [8]), 34%; in assay [3] (at 50.0 µM), 62.2%; in assay [4] (setting [7]), 17%; in assay [4] (setting [8]), 34%; in assay [4] (at 50.0 µM), 48.8%. Moreover, the growth inhibition is -12% in assay [5] (setting [7]); 85% (active) in assay [5] (setting [8]); 84.3% (active) in assay [5] (at 50.0 µM); 9% in assay [6] (setting [7]); 75% (active) in assay [6] (setting [8]); 75.6% (active) in assay [6] (at 50.0 µM).

On to `[N-]=[N+]=Nc1c(Cc2ccccc2)c(=O)oc2ccccc12`, for which the growth inhibition in assay [1] (setting [7]) is 15%; in assay [1] (setting [8]), 73% (active); in assay [1] (at 50.0 µM) it was 65.3%; in assay [2] (setting [7]) it was -8%; in assay [2] (setting [8]), 58%; in assay [2] (at 50.0 µM), 73.9% (active). In addition, the growth inhibition in assay [3] (setting [7]) was 3%; in assay [3] (setting [8]), 73% (active); in assay [3] (at 50.0 µM) it was 75.7% (active); in assay [4] (setting [7]), 11%; in assay [4] (setting [8]), 35%; in assay [4] (at 50.0 µM), 58.8%. The growth inhibition in assay [5] (setting [7]) was -17%; in assay [5] (setting [8]), 87% (active); in assay [5] (at 50.0 µM), 77.7% (active); in assay [6] (setting [7]), -3%; in assay [6] (setting [8]), 82% (active); in assay [6] (at 50.0 µM) it was 66.9%.

For the compound `CN(C)CCCNc1ccc(O)c2sc3ccccc3c(=O)c12`, the growth inhibition is 4% in assay [1] (setting [7]); 14% in assay [1] (setting [8]); 69.7% in assay [1] (at 50.0 µM); -5% in assay [2] (setting [7]); 33% in assay [2] (setting [8]); 34.6% in assay [2] (at 50.0 µM). Further, the growth inhibition in assay [3] (setting [7]) is -5%; in assay [3] (setting [8]) it was 20%; in assay [3] (at 50.0 µM), 63.6%; in assay [4] (setting [7]) it was -3%; in assay [4] (setting [8]) it was -11%; in assay [4] (at 50.0 µM), 15.6%. Further, the growth inhibition is 5% in assay [5] (setting [7]); 25% in assay [5] (setting [8]); 24.4% in assay [5] (at 50.0 µM); 0% in assay [6] (setting [7]); 23% in assay [6] (setting [8]); 72% (active) in assay [6] (at 50.0 µM).

`O=[N+]([O-])c1ccc(-[n+]2ccc3ccccc3c2)c([N+](=O)[O-])c1`: the growth inhibition in assay [1] (setting [7]) is 14%; in assay [1] (setting [8]), 78% (active); in assay [1] (at 50.0 µM) it was 72.4% (active); in assay [2] (setting [7]), 8%; in assay [2] (setting [8]), 80% (active); in assay [2] (at 50.0 µM), 52.3%. For the same compound, the growth inhibition in assay [3] (setting [7]) was 11%; in assay [3] (setting [8]), 79% (active); in assay [3] (at 50.0 µM), 82.4% (active); in assay [4] (setting [7]) it was 10%; in assay [4] (setting [8]), 61%; in assay [4] (at 50.0 µM), 37.4%. Further, the growth inhibition in assay [5] (setting [7]) is 6%; in assay [5] (setting [8]), 59%; in assay [5] (at 50.0 µM) it was 78% (active); in assay [6] (setting [7]), 40%; in assay [6] (setting [8]) it was 90% (active); in assay [6] (at 50.0 µM), 81.6% (active).

`C/C(=N/Nc1ccccc1)C(=O)O`: the growth inhibition is 18% in assay [1] (setting [7]); 97% (active) in assay [1] (setting [8]); 97.8% (active) in assay [1] (at 50.0 µM); 6% in assay [2] (setting [7]); 88% (active) in assay [2] (setting [8]); 97.8% (active) in assay [2] (at 50.0 µM). Also, the growth inhibition in assay [3] (setting [7]) is 11%; in assay [3] (setting [8]), 50%; in assay [3] (at 50.0 µM), 97.7% (active); in assay [4] (setting [7]) it was 8%; in assay [4] (setting [8]) it was 96% (active); in assay [4] (at 50.0 µM), 98% (active). The growth inhibition in assay [5] (setting [7]) was 6%; in assay [5] (setting [8]), 96% (active); in assay [5] (at 50.0 µM), 97.4% (active); in assay [6] (setting [7]), 28%; in assay [6] (setting [8]), 98% (active); in assay [6] (at 50.0 µM), 97.2% (active).

For the compound `S=C(N/N=C/c1ccccn1)Nc1ccccn1`, the growth inhibition in assay [1] (setting [7]) is -1%; in assay [1] (setting [8]), 99% (active); in assay [1] (at 50.0 µM), 90.8% (active); in assay [2] (setting [7]) it was -2%; in assay [2] (setting [8]), 99% (active); in assay [2] (at 50.0 µM) it was 92.9% (active). The growth inhibition in assay [3] (setting [7]) was 3%; in assay [3] (setting [8]), 99% (active); in assay [3] (at 50.0 µM) it was 91.5% (active); in assay [4] (setting [7]), -15%; in assay [4] (setting [8]), 98% (active); in assay [4] (at 50.0 µM), 88.5% (active). The growth inhibition in assay [5] (setting [7]) was -2%; in assay [5] (setting [8]) it was 98% (active); in assay [5] (at 50.0 µM), 90.9% (active); in assay [6] (setting [7]), -3%; in assay [6] (setting [8]), 96% (active); in assay [6] (at 50.0 µM) it was 90.1% (active).
